Assay results reported in PubChem BioAssay (NCI).
About 83,000 compounds went through this panel and 20% of them were active in at least one assay; those are over-represented in the sample as a whole.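 Percent growth is the endpoint: 0 to 100 indicates growth inhibition (40 means 60% inhibition), 0 means no net growth, and negative values indicate cell death.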 Activity calls are given as the source filed them. The calls were made as follows: active = growth percent below 10; inactive = the rest.

Experiments:
Assay in all cases: NCI-60 one-dose screen, 48 h (100 = growth as untreated, 0 = no growth, -100 = all killed)
Conditions in all cases: 10 µM unless noted
[1] = test system: SK-MEL-2 melanoma
[2] = test system: EKVX NSCLC
[3] = test system: SN12C renal
[4] = test system: UO-31 renal
[5] = test system: ACHN renal
[6] = test system: CAKI-1 renal
[7] = test system: A498 renal
[8] = test system: CCRF-CEM leukemia
[9] = test system: MOLT-4 leukemia
[10] = test system: SR leukemia
[11] = test system: RPMI-8226 leukemia
[12] = test system: OVCAR-8 ovarian
[13] = test system: OVCAR-5 ovarian
[14] = test system: OVCAR-4 ovarian
[15] = test system: SK-OV-3 ovarian
[16] = test system: IGROV1 ovarian
[17] = test system: OVCAR-3 ovarian
[18] = test system: HS 578T breast
[19] = test system: NCI/ADR-RES ovarian

Measured: growth

Cc1ccc(/C=C(\C#N)n2nnc3cc(F)c(F)cc32)cc1
active: [3] 2.07% | [8] 5.57% | [9] -2.32% | [10] 7.33% | [11] 4.53% | [12] 6.79% | [13] -4.62% | [16] 2.76% | [17] 7.86%
inactive: [1] 14.8% | [2] 30.9% | [4] 13.2% | [5] 22.5% | [6] 32.6% | [7] 13% | [14] 46% | [15] 53.6% | [18] 36.1%

C=C1C(=O)O[C@H]2[C@H]1CC/C(COC(=O)NCc1ccc(Cn3c(=O)sn(-c4ccc(C#N)cc4)c3=O)cc1)=C\CC[C@@]1(C)O[C@@H]21
inactive: [1] 84.8% | [2] 92.2% | [3] 50.3% | [4] 75.9% | [5] 79.5% | [6] 58.4% | [7] 120% | [9] 30% | [10] 55% | [12] 74.1% | [14] 46.5% | [16] 57.8% | [18] 99.4% | [19] 103%
active: [8] 3.9% | [11] 6.41%

COc1ccc(C2CC(c3cc(OC)c(OC)c(OC)c3)=NO2)cc1OCCCCOc1cc2c(cc1OC)C(=O)N1CCC[C@H]1C=N2 (stereo partly drawn)
inactive: [2] 16.8% | [3] 32.2% | [4] 19.5% | [6] 11.1% | [8] 69.3% | [11] 17.1% | [12] 26.1% | [13] 17.9% | [14] 13.8% | [15] 22% | [19] 19.8%
active: [1] -35.2% | [5] 0.735% | [7] -67.3% | [9] 7.66% | [10] -18.1% | [16] -21.5% | [17] 0.847% | [18] 0.334%

CCSc1oc(C)nc1[P+](c1ccccc1)(c1ccccc1)c1ccccc1
active: [11] 5.08%
inactive: [1] 50% | [2] 25.9% | [3] 27.7% | [4] 82.3% | [5] 83.4% | [6] 70.6% | [7] 19.3% | [8] 37.7% | [9] 38.4% | [10] 36.2% | [12] 21.5% | [13] 69.2% | [14] 38.2% | [15] 28% | [16] 30.3% | [17] 15.8% | [18] 56.3% | [19] 97.8%

CN1CCN(C(=O)C(C)(C)c2ccc(C(=O)Nc3cn4cc(-c5ccncc5)ccc4n3)cc2)CC1
active: [1] -26.7% | [4] -23.7% | [5] 2.6% | [6] -5.37% | [7] -63.2% | [14] 2.83% | [15] 9.33% | [16] 6.72% | [18] -6.52%
inactive: [2] 17.9% | [3] 15.6% | [8] 16% | [9] 11.3% | [10] 11.8% | [11] 10.7% | [12] 14.6% | [13] 18.3% | [19] 21.1%

O=C1c2ccccc2C(=O)c2c1cc1c(c2[N+](=O)[O-])OCO1
active: [1] -30.8% | [4] -3.07% | [5] -18.6% | [6] 2.82% | [7] -44.9% | [11] 7.28% | [13] 9.69% | [15] -14.7% | [16] 5.43% | [18] 6.81% | [19] -11.7%
inactive: [2] 22.9% | [3] 13.9% | [8] 22.9% | [9] 28.7% | [10] 14.6% | [12] 14.4% | [14] 19.2%

COc1cccc(C(=O)NNc2nc(Cl)nc(Cl)n2)c1
inactive: [1] 96.3% | [2] 98% | [3] 100% | [4] 88.4% | [5] 101% | [6] 96.1% | [7] 96.6% | [8] 101% | [9] 101% | [10] 101% | [11] 95.7% | [12] 95.4% | [13] 101% | [14] 107% | [15] 102% | [16] 100% | [17] 106% | [18] 95.3% | [19] 104%

CC1C=CC(OC(=O)C(C)(O)CCC(O)(C(=O)OC2CC(O)C(C(C)C)CC2(C)O)C(C)C)(C(C)C)CC1 (stereo not drawn)
inactive: [18] 22.4% [4.63 µM]
active: [1] -81.6% [4.63 µM] | [2] -73.6% [4.63 µM] | [3] -62.4% [4.63 µM] | [4] -99.6% [4.63 µM] | [5] -93.8% [4.63 µM] | [6] -97.3% [4.63 µM] | [7] -92.3% [4.63 µM] | [8] -31.8% [4.63 µM] | [9] -46.4% [4.63 µM] | [10] -24.7% [4.63 µM] | [11] -39.7% [4.63 µM] | [12] -9.1% [4.63 µM] | [13] -85.3% [4.63 µM] | [14] -90.5% [4.63 µM] | [15] -91.5% [4.63 µM] | [16] -70.6% [4.63 µM] | [17] -94.3% [4.63 µM] | [19] -9.57% [4.63 µM]

O=C(CN1CCCCCC1)Nc1nc2ccc(NCc3ccc(Cl)cc3)cc2s1
inactive: [1] 109% | [2] 96.4% | [3] 95.5% | [4] 88.6% | [5] 88.7% | [6] 86.1% | [7] 110% | [8] 93% | [9] 92.4% | [10] 97.2% | [11] 79.3% | [12] 95.3% | [13] 98.6% | [15] 107% | [16] 98.4% | [17] 104% | [18] 98% | [19] 106%

O=S(=O)(NCCNc1nccc(-c2c(-c3cccc(O)c3)nc3occn23)n1)c1ccc(Br)cc1
active: [10] 7.33% | [16] 4.48%
inactive: [1] 29.1% | [2] 62.1% | [3] 35.6% | [4] 30.8% | [5] 29.8% | [6] 20.2% | [8] 14.6% | [9] 10.2% | [11] 29.8% | [12] 31.3% | [13] 51% | [14] 36.8% | [15] 29.4% | [17] 36% | [18] 21.8% | [19] 99.7%

Cc1ccc2nc(/C(C#N)=C(/CCCO)NC(Cc3ccccc3)C(=O)OCc3ccccc3)[nH]c(=O)c2c1 (stereo not drawn)
inactive: [1] 96.8% | [2] 95.6% | [3] 103% | [4] 112% | [5] 107% | [6] 90.2% | [7] 210% | [8] 164% | [9] 112% | [10] 92.3% | [11] 114% | [12] 120% | [13] 89.2% | [14] 125% | [15] 106% | [16] 127% | [17] 110% | [18] 183% | [19] 32.6%

C=C(C)[C@@H]1CC[C@]2(C)[C@H](CC=C3[C@@H]4CC(C)(C)CC[C@]4(CO)CC[C@]32C)[C@@]1(C)CCCN
active: [1] -35.7% | [3] -59.7% | [5] -40.8% | [8] -18.4% | [9] -35.9% | [10] -52.1% | [11] -47.5% | [12] -85.1% | [14] -21.8% | [16] 8.73% | [17] -42%
inactive: [2] 97.4% | [4] 47.7% | [6] 40.3% | [7] 80.5% | [13] 26% | [15] 82.8% | [18] 43.4% | [19] 49.1%

COc1ccccc1C(=O)Nc1cccc(NC(=O)c2ccoc2C)c1
inactive: [1] 10.3% | [2] 71% | [3] 43.3% | [4] 49.6% | [5] 52.1% | [6] 40.6% | [7] 47.1% | [8] 10.9% | [9] 25% | [10] 15.5% | [11] 20.7% | [12] 40.4% | [13] 85.3% | [14] 77.7% | [15] 66.1% | [16] 41.6% | [17] 15% | [18] 40.2%
active: [19] 9.85%

COc1ccc(C(=O)c2cc3c(N)c(C(=O)Nc4ccccc4)sc3nc2C)cc1
inactive: [1] 54.8% | [2] 50.4% | [3] 32.1% | [4] 52.3% | [5] 42.7% | [6] 40% | [8] 10.4% | [9] 18.3% | [11] 14.3% | [12] 25.5% | [13] 38.8% | [14] 74.8% | [15] 33% | [16] 39% | [18] 10.6%
active: [7] -1.62% | [10] 8.41% | [17] -4.41%

C=C1CC[C@@H]2[C@](C)(COC(C)=O)[C@H](OC(C)=O)CC[C@@]2(C)[C@@H]1CC(Nc1ccc(S(=O)(=O)NC(C)=O)cc1)C1=CCOC1=O (stereo partly drawn)
inactive: [2] 57.5% | [6] 30.3% | [7] 73.4% | [14] 26.1% | [15] 67.3% | [18] 32.5% | [19] 11.9%
active: [1] -7.41% | [3] 1.94% | [4] -58.5% | [5] -63.2% | [8] -27.9% | [9] 0.118% | [10] 2.08% | [11] -16.2% | [12] -18.2% | [13] -40.1% | [16] -10%

Ic1ccccc1I
inactive: [1] 85.4% | [2] 98.9% | [3] 105% | [4] 78.6% | [5] 104% | [6] 105% | [8] 42.6% | [9] 101% | [10] 90.1% | [11] 104% | [12] 96.8% | [13] 98% | [14] 101% | [15] 106% | [16] 99.8% | [17] 110% | [18] 97.1% | [19] 101%
